Assay outcomes as filed in PubChem BioAssay.
rCAG binder – molecules binding r(CAG) RNA repeats | inhibition, % at 3 µM | 370,000 tested, 1.3% active | r(CAG) RNA repeat, TO-PRO-1 dye displacement fluorescence;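 active = inhibition above the plate cutoff, the mean of all test compounds on that plate plus 3 SD, cut at about 35% in these data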;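 also: 0% = DMSO alone and 100% = 100 µM mitoxantrone as full dye displacement; higher means more dye released from RNA so lower well fluorescence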
ALR H2O2 inh – blocks human ALR sulfhydryl oxidase activity; AID 485317; P55789; purified ALR, DTT oxidation, H2O2 HRP-luminol luminescence; inhibition, % (no concentration beside the values); 290,000 tested, 3.8% active;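 active = mean replicate inhibition above about 79%, with every replicate also reaching it, limit read from the data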
Rtt109 HAT inh – blocks Candida albicans Rtt109/Vps75 acetyltransferase activity; Q5AAJ8; purified Rtt109/Vps75, ThioGlo CoA-SH fluorescence, 4 h; inhibition, % at 34.9 µM; 330,000 tested, 0.16% active;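 active = inhibition of at least 50% in every replicate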
ABHD5-PLIN5 inh – inhibitors of human ABHD5-perilipin-5 interaction; AID 602281; Q00G26+Q8WTS1; Split G. princeps luciferase complementation, luminescence, 4 h; inhibition, % at 4 µM; 360,000 tested, 0.78% active;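 active = inhibition above the mean inhibition across every tested compound plus 3 SD, cut at about 22% in these data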;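 also: 0% = DMSO only wells and the 100% control is not disclosed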
LANA-H2B inh – blocks KSHV LANA binding to histone H2A/H2B; Q9QR71; cell-free LANA-H2A/H2B peptide, fluorescence polarization; inhibition, % (test concentration not listed); 320,000 tested, 0.6% active; in the data active = inhibition mostly above about 10%, no sharp cut-off; inactive = mostly below about 6.7%
Target sequence (Q9QR71 whole entry, looked up): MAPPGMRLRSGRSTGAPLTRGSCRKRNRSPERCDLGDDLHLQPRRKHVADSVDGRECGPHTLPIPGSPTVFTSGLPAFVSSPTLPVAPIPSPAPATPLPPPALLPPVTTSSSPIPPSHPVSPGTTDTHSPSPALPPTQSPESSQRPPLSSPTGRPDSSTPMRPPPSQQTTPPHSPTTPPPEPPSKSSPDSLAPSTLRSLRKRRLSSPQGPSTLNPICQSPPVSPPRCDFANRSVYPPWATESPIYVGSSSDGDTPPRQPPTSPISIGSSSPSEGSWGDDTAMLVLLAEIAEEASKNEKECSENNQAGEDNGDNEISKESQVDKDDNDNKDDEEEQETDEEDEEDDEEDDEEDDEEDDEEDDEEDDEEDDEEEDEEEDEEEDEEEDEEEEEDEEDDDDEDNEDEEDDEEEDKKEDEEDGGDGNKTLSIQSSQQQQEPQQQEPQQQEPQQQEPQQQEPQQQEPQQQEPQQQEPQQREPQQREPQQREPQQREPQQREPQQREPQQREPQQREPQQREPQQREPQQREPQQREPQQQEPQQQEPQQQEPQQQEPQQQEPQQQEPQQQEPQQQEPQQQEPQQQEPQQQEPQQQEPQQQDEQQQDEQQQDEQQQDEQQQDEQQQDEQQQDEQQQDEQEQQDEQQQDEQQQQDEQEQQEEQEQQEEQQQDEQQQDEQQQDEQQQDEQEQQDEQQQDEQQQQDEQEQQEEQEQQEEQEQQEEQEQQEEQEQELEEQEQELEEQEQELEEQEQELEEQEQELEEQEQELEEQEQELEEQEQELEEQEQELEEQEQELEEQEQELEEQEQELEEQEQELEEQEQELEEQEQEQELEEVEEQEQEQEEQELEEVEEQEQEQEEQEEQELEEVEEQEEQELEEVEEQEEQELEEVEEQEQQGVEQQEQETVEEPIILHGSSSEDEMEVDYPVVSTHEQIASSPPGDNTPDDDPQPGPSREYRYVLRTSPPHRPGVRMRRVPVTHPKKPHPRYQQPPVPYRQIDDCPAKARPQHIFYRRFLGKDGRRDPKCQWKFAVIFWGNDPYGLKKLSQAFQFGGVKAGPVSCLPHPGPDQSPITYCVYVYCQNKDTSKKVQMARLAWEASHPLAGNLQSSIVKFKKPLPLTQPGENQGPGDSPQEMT
PRMT1 FP inh – PRMT1 (human) inhibition, primary screen | recombinant PRMT1, activity-based probe fluorescence polarization | Q99873 | 370,000 tested, 1.3% active | inhibition, % at 2.79 µM | AID 652257;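 active = inhibition above about 21% made by adding two undisclosed values, limit read from the data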
An asterisk follows results filed as active; ? = inconclusive; . = no result shown; + = active, no number; ! = a repeat was not active. Hits are enriched below; roughly 5.9% of the tested compounds scored in any of these assays.

SMILES	rCAG binder	ALR H2O2 inh	Rtt109 HAT inh	ABHD5-PLIN5 inh	LANA-H2B inh	PRMT1 FP inh
O=C(O)C/C(=C\c1ccc2c(c1)OCO2)c1nc2ccccc2s1	15.6	.	-0.2	-0.9	-2.2	4.8
CSc1ccc(-c2nc(CSCC(=O)NCCCN3CCCC3=O)c(C)o2)cc1	-6.4	94.7*	-1.0	-11.3	0.4	0.7
CCCOc1ccc(F)cc1-c1cc(C(=O)NCc2cccs2)[nH]n1	1.3	.	.	-4.2	.	1.8
O=C(NCCCN1CCOCC1)c1ccc2c(c1)N(Cc1ccc(F)cc1)CCS2	-4.1	98.9*	2.2	-3.2	2.5	1.0
CCCCN(c1nc2ccccc2nc1Cl)S(=O)(=O)c1ccc(C)cc1	-1.7	-2.6	3.0	-1.9	-4.2	0.4
COc1ccccc1CC(=O)N(Cc1ccccc1)c1ccc(C)cc1	-7.8	4.2	-2.8	-2.5	22.0*	0.1
Cc1ccc(NC2=C(Cl)C(=O)c3ccccc3C2=O)cc1	-0.8	2.7	1.5	0.7	-233.5	3.4
Cn1c(NC2CCCCC2)cc(=O)n(C)c1=O	0.3	-7.4	-4.8	-15.3	1.5	4.3
COc1cc(/C=C/C(=O)CC(=O)/C=C/c2ccc(O)c(OC)c2)ccc1O	26.6	34.9	4.9	31.5*	-11.1	.
CCN(CC)C(=O)C1=C(C)N(Cc2ccc(OC)cc2)C(=O)C(CC(=O)NCCN2CCOCC2)C1 (centres undefined)	1.6	.	.	3.1	.	-1.3
Cn1c(C(=O)NCc2cccnc2)cc2sc(Cl)cc21	.	94.1*	1.8	5.2	0.6	.
Clc1cccc(CSc2nnc(-c3ccccn3)n2Cc2ccco2)c1	-10.8	26.3	-10.9	22.5*	1.7	-1.3
Cn1cnc([N+](=O)[O-])c1NC(C)(C)C	-0.4	-7.9	-4.7	-7.7	0.4	4.2
CCNC(=O)C1(C)CCCN(Cc2ccc(-n3ccnc3)cc2)C1 (centres undefined)	-0.5	.	.	-1.6	.	-1.2
COc1ccc(-c2nc3cnccn3c2Nc2ccc3c(c2)OCO3)cc1	7.2	87.0*	8.8	4.7	-1.7	11.9
Cn1cnc([N+](=O)[O-])c1SCC(=O)NN	-0.2	87.8*	13.5	0.5	3.7	0.6
O=C(CN1CCN(c2nc(-c3ccccc3)cs2)CC1)Nc1ccc(Cl)c(Cl)c1	4.0	.	.	.	.	-5.2
Cc1cc(C(=O)c2cccs2)c(N)s1	8.6	99.4*	-8.2	-10.1	-7.2	9.9
O=C1NC(=S)S/C1=C\c1ccc(SCc2ccco2)o1	.	99.0*	3.9	-5.2	-1.2	.
Nc1ccn([C@@H]2O[C@H](C(=O)N3CCCN(Cc4ccccc4F)CC3)[C@@H](O)[C@H]2O)c(=O)n1	2.6	.	.	0.5	.	-2.7
C/C(=N\Nc1cc(N2CCOCC2)ncn1)c1ccc(O)cc1	-5.4	96.7*	5.1	-2.4	-2.7	-1.6
S=C(Nc1cccnc1)N1CCc2ccccc21	-2.8	16.1	-14.8	2.5	0.7	-6.9
CCN(CC)c1ccc(C=Nn2c(-c3cc(C)[nH]n3)n[nH]c2=S)cc1	11.9	.	.	.	.	4.3
Cc1ccc(C(=O)Nc2nnc(C3CCCCC3)s2)o1	-2.9	48.9	10.6	3.0	1.3	-4.0
Cc1cccc(Sc2c([N+](=O)[O-])ncn2C)c1	2.0	98.0*	-3.9	7.6	-2.1	2.2
Cc1onc(-c2ccccc2Cl)c1C(=O)NC(=S)Nc1ccccc1C(N)=O	2.1	94.7*	-3.7	4.1	4.3	-0.9
Cc1cccc(-n2nnnc2SCC(=O)NCC2(N3CCOCC3)CCCCC2)c1C	-2.0	1.2	-2.0	-2.0	+	-6.6
COc1ccc(Sc2nc(-c3ccccn3)ncc2OC)cc1	-0.4	?	3.8	-7.9	2.3	-0.2
O=C1CC(N2CCN(C(c3ccccc3)c3ccccc3)CC2)C(=O)N1Cc1ccc(N2CCCC2=O)cc1 (centres undefined)	-0.7	1.6	2.0	0.3	2.9	18.2
CC(C)C(c1nnnn1C1CCCCC1)N1CCc2ccccc21 (centres undefined)	-6.2	18.2	0.2	4.5	1.4	-1.0
